In the library only some 1.7% were active in any assay of this set; here they are far more common.
IDH1 R132H inh – blocks human mutant IDH1 R132H enzyme | O75874 | IDH1-R132H enzyme, NADPH consumption, diaphorase/resazurin fluorescence | Potency, µM (doses to about 76.6 µM), for inactives: top-dose activity change, negative = inhibition, hits mostly inhibitors | actives 0.093% (n = 390,000) | AID 602179; note: % is set by controls: 0 for no effect and ±100 for the full control effect; nearly all actives have a fitted effect of over 65% in size
Target sequence (O75874 whole entry R132H, stated change not applied): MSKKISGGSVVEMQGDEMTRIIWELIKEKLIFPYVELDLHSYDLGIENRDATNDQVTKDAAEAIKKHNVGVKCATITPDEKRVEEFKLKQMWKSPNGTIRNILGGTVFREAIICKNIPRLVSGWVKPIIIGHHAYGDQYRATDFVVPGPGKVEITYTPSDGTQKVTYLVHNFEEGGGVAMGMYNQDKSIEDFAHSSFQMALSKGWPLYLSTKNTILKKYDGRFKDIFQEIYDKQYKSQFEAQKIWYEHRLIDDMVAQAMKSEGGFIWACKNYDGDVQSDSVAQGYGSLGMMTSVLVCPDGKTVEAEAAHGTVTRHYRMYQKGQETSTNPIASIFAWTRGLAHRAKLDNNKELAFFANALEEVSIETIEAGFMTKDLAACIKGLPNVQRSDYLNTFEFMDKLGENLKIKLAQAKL
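IDH1-R132H (0.5 ug/mL dispensed) in pH 7.5 Tris buffer was preincubated 30 min with compound, then given a substrate mix of 0.016 mM NADPH and 2 mM alpha-KG for 80 min at room temperature; remaining NADPH was read by diaphorase/resazurin fluorescence.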
Anesthetic bind – binds horse apoferritin like a general anesthetic; apoferritin/1-aminoanthracene competitive binding, fluorescence; AID 485281; actives 0.074% (n = 350,000); Potency, µM (doses to about 77.5 µM), without a hit: top-dose activity change, negative = displacement, hits mostly inhibitors; note: % is set by controls: 0 for no effect and ±100 for the full control effect; nearly all actives have a fitted effect of over 20% in size
Target sequence (P02791 2-175 limits assumed): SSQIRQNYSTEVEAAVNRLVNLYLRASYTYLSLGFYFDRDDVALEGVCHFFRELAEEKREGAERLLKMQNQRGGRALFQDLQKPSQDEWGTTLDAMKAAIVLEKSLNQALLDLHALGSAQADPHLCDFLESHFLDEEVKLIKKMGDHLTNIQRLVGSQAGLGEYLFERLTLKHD
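In PBS, apoferritin at 10 uM is loaded with 1-AMA from a 50% saturated solution. After 10 min of compound exposure at ambient temperature, reduced 535 nm fluorescence indicates probe displacement.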
TrxR1 inh – inhibitors of rat thioredoxin reductase 1; O89049; recombinant rTrxR1, NADPH fluorescence consumption, selenite substrate; Potency, µM (highest dose often 114 µM), without a hit: at the top dose activity change, negative = inhibition, actives largely listed as inhibitors; actives 1% (n = 390,000); AID 588453; note: % is set by controls: 0 for no effect and ±100 for the full control effect; nearly all actives have a fitted effect of over 65% in size
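Rat TrxR1 (90 nM in the dispensed reagent) was pre-reduced with 400 uM NADPH for 5 min at room temperature, then incubated with compound for 15 min. After 400 uM selenite was added, NADPH fluorescence (Ex 340/Em 450 nm) was followed for 8 min.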
GRP78 ERSR act – induces the endoplasmic reticulum stress response in human glioma cells; U87-MG GRP78 promoter luciferase reporter, 16 h; Potency, µM, without a hit: top-dose activation, hits mostly activators; actives 0.02% (n = 420,000); AID 602332; note: series mostly up to about 76 µM; % of control where 0% means no effect; nearly all actives have a fitted effect of over 35% in size
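Stably transfected U87-MG glioma cells carrying a GRP78-based luciferase sensor; 16 h compound incubation. Luminescence end-point read 10 min after Bright-Glo addition at room temperature.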
TrxR1 substrate – is turned over as a substrate by rat TrxR1; O89049; purified TrxR1 substrate turnover, NADPH consumption readout; Potency, µM (highest dose often 114 µM), without a hit: top-dose activity change, negative = substrate turnover; actives 0.01% (n = 390,000); AID 588456; note: % is set by controls: 0 for no effect and ±100 for the full control effect; nearly all actives have a fitted effect of over 50% in size
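Rat TrxR1, dispensed at 90 nM, was prereduced with 400 uM NADPH (final) for 5 min at ~22 deg C, then incubated with compound 15 min before 400 uM selenite. A first-read NADPH fluorescence drop versus no-compound background flagged substrates.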
12-LOX inh – inhibitors of human 12S-lipoxygenase ALOX12; purified 12hLO, xylenol orange hydroperoxide absorbance; Potency, µM (titrated, usually from 108 µM), for inactives: at the highest dose activity change, negative = inhibition, usual class: inhibitors; actives 1.1% (n = 580,000); AID 1671190; note: % is set by controls: 0 for no effect and ±100 for the full control effect
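Purified human 12hLO (150 nM final) in 25 mM Hepes, 0.01% Triton X-100, pH 7.0 was preincubated 15 min at room temperature with compound. Then 40 uM arachidonic acid was added, 30 min. Hydroperoxide was read by Fe-XO absorbance ratio 573/405 nm.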
The depositor's hits bear a star; [ ] = remark or other dose. Calls come from the whole dose curve; as a rule, active = well fitted curve in the direction sought with a large enough effect; inconclusive = small, poorly fitted or top-dose-only effect, or another doubt; inactive = no such curve, though single readings can be large; an effect the other way counts as inactive or inconclusive. Potency is the fitted concentration of half-maximal effect.

Results for Cc1ccc(S(=O)(=O)c2ccc([N+](=O)[O-])cn2)cc1 ?
IDH1 R132H inh: 14%; Anesthetic bind: -5%; TrxR1 inh: 0.45µM*; GRP78 ERSR act: -18%; TrxR1 substrate: -8%; 12-LOX inh: -10%

What do the screens show for `CCOCc1cnc(C)nc1NCC(=O)c1c(C)[nH]c2ccc(OC)cc12`?
IDH1 R132H inh: 0%; Anesthetic bind: -19%; TrxR1 inh: 4%; GRP78 ERSR act: -3%; TrxR1 substrate: 4%; 12-LOX inh: 13µM*

Results for N#Cc1ccc(CN2CCC(c3nc4ncccc4[nH]3)C2)cc1 (centres undefined) ?
12-LOX inh: 71%[176 µM]

What do the screens show for `CC(C(=O)NC(=O)NC1CCCC1)N(C)CC(=O)Nc1ccc(Cl)c(C(F)(F)F)c1` (centres undefined)?
12-LOX inh: 27%

How did CC(C)(C)C(=O)Nc1ccccc1N1CCN(C(=O)c2ccc(Cl)cc2)CC1 do in these assays?
IDH1 R132H inh: 0%; Anesthetic bind: -11%; TrxR1 inh: 12%; GRP78 ERSR act: -2%; TrxR1 substrate: 6%; 12-LOX inh: 0%

Results for Cc1cc(C)nc(S/C=C/C(=O)c2ccccc2F)n1 ?
IDH1 R132H inh: 6%; Anesthetic bind: 1%; TrxR1 inh: 2µM*; GRP78 ERSR act: 11%; TrxR1 substrate: 11%[57.1 µM]; 12-LOX inh: -8%

What do the screens show for `O=C1C2CC=C(Cl)CC2C(=O)N1CCc1ccccc1` (centres undefined)?
IDH1 R132H inh: 5%; Anesthetic bind: -14%; TrxR1 inh: -32%; GRP78 ERSR act: 4%; TrxR1 substrate: 11%; 12-LOX inh: 10µM*

Results for O=[N+]([O-])c1cc(-c2ccc(C(=S)N3CCOCC3)o2)ccc1Cl ?
IDH1 R132H inh: -8%; Anesthetic bind: inconclusive; TrxR1 inh: 13%; GRP78 ERSR act: 5%; TrxR1 substrate: -4%; 12-LOX inh: 13µM*

Results for CCN1CCN(C(c2ccc(OC)cc2)c2c(O)cc(C)n(CCOC)c2=O)CC1 (centres undefined) ?
IDH1 R132H inh: -16%; Anesthetic bind: -4%; TrxR1 inh: 14µM*; GRP78 ERSR act: -2%; TrxR1 substrate: -1%[57.1 µM]; 12-LOX inh: -2%

Results for Cc1ccc(NC(=S)NC(=O)C2CCCC2)c(Br)c1 ?
IDH1 R132H inh: -12%; TrxR1 inh: inconclusive; GRP78 ERSR act: 4%; TrxR1 substrate: -1%; 12-LOX inh: 35µM*

What do the screens show for `O=C(O)CCCC(=O)N1CCNC(=O)C1`?
12-LOX inh: -19%

Results for CC(C)(C)c1ccc(CC/C=N/O)cc1 ?
12-LOX inh: 11µM*

Results for CC(=O)c1cccc(-n2c(CCC(=O)O)ccc2-c2cccs2)c1 ?
IDH1 R132H inh: 0%; Anesthetic bind: -15%; TrxR1 inh: inconclusive; GRP78 ERSR act: 4%; TrxR1 substrate: 14%[57.1 µM]; 12-LOX inh: inconclusive

How did O=C(NCc1ccc(F)cc1)c1cc(C2CCCN(S(=O)(=O)c3ccccc3)C2)on1 (centres undefined) do in these assays?
GRP78 ERSR act: -1%; 12-LOX inh: 1%

How did CCOC(=O)Nc1ccc2c(c1)C(=NNC(=S)NC)c1ccccc1-2 do in these assays?
IDH1 R132H inh: -2%; GRP78 ERSR act: 2%; 12-LOX inh: 40µM*

Results for CCc1noc([C@@H]2CC(F)(F)CN2)n1 ?
12-LOX inh: 16%

How did CCN(CC)CCNC(=O)c1ccc(NC(=O)c2cc(-c3ccco3)nc3ccccc23)cc1 do in these assays?
IDH1 R132H inh: 3%; Anesthetic bind: -10%; TrxR1 inh: inconclusive; GRP78 ERSR act: -5%; TrxR1 substrate: 21%; 12-LOX inh: inconclusive

What do the screens show for `CC(C)C(=O)Nc1ccc(Cl)cn1`?
12-LOX inh: -34%

Results for CCCc1noc(-c2ccn3c(CNC(=O)Cc4cccc(OC)c4)nnc3c2)n1 ?
12-LOX inh: 45µM*

How did N#CC1=C(N)C(C#N)(C#N)C(c2cccnc2)C2CCCC=C12 (centres undefined) do in these assays?
Anesthetic bind: 167%

How did O=C1C=CC(=O)c2c(O)c(N3CCN(CCO)CC3)c(Cl)c(O)c21 do in these assays?
IDH1 R132H inh: 15%; TrxR1 inh: 18%; GRP78 ERSR act: -14%; TrxR1 substrate: 56µM*; 12-LOX inh: inconclusive

What do the screens show for `Cc1noc2c(NCC3CCOCC3)cc(-c3ccc(F)cc3)nc12`?
12-LOX inh: 56µM*

Results for O=C(N/N=C/C(Br)=C/c1ccccc1)c1ccccc1F ?
IDH1 R132H inh: -3%; Anesthetic bind: -3%; TrxR1 inh: -13%[57.1 µM]; GRP78 ERSR act: -7%; TrxR1 substrate: -21%; 12-LOX inh: 19%

What do the screens show for `COc1ccc(NC(=O)N[C@@H]2C=C[C@@H](c3c(C)nn(-c4ccc(C(C)C)cc4)c3C)C2)cc1`?
12-LOX inh: 1%

Results for COc1ccc(-c2noc([C@@H]3CCCN3C(=O)c3ccc(C#N)cc3)n2)cc1OC ?
12-LOX inh: 25µM*

Results for Cc1cc(C)c2cc(C)c(SCC(=O)NCc3ccco3)nc2c1 ?
IDH1 R132H inh: inconclusive; Anesthetic bind: -14%; TrxR1 inh: -13%; GRP78 ERSR act: -5%; TrxR1 substrate: -4%; 12-LOX inh: -18%

Results for O=C(NCC(c1cccnc1)N1CCN(c2ccc(F)cc2)CC1)C(=O)Nc1ccccc1 (centres undefined) ?
12-LOX inh: 32%

Results for O=C(Nc1ccc(N2CCCC2)cc1)C(Cl)c1ccccc1 (centres undefined) ?
IDH1 R132H inh: 21%; Anesthetic bind: -16%; TrxR1 inh: 16µM*; GRP78 ERSR act: 0%; TrxR1 substrate: -3%

What do the screens show for `CCOC(=O)/C=C/C(=O)OCC(=O)Nc1ccc(OC)c(Cl)c1`?
IDH1 R132H inh: 16%; Anesthetic bind: 6%; TrxR1 inh: 16µM*; GRP78 ERSR act: -6%; TrxR1 substrate: 3%; 12-LOX inh: -10%

Screening results: PubChem, National Center for Advancing Translational Sciences (NCATS)
